TRHR enhancer – qHTS for Small Molecule Agonists and Allosteric Enhancers of Human TRH Receptor: Primary Screen for Enhancers; Thyrotropin-releasing hormone receptor (Homo sapiens), P34981; TRHR cells, fluo-8 calcium fluorescence, EC20 TRH enhancement; enhancement, % at 2 µM; actives 0.66% (n = 360,000); AID 493056, 2011; in the data active means enhancement above about 30%
Target sequence (P34981 whole entry, looked up): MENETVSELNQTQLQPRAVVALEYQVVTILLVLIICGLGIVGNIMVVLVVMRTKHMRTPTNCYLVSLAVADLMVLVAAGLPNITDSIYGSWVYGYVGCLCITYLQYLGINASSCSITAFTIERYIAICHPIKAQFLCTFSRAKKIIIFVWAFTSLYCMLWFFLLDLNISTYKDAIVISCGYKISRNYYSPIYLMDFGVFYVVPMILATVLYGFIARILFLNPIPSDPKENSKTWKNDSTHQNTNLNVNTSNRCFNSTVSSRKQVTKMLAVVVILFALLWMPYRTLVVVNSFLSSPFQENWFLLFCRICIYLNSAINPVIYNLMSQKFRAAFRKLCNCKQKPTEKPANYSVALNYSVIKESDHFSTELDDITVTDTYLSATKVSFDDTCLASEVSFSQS
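TRHR-expressing cells loaded with fluo-8 calcium dye were read kinetically (ex 480/em 530) during compound addition, then stimulated with an EC20 of TRH (10 nM final). Enhancement of the Gq-mediated intracellular calcium response was scored.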
TRPML1 inh – qHTS for Inhibitors of the Human Mucolipin Transient Receptor Potential 1 (TRPML1); TRPML1-inducible cells, Ca2+ dye fluorescence, FDSS; stronger effect = lower value; inhibition of EC80 agonist-evoked calcium signal; activity change, negative = inhibition, % (test concentration not listed); actives 0.02% (n = 390,000); Mucolipin-1 (Homo sapiens), Q9GZU1; AID 624415, 2012; in the data active means activity change below about -50%; inconclusive means between about -30% and that limit;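 further: stimulus is agonist 54-4 at its EC80 concentration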
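Calcium fluorescence in TRPML1-DL cells induced overnight with Tet: a 110 s read after compound pin addition, then a 110 s antagonist read after challenge with 54-4 at 4 uM final (EC80).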
KCNH2 3.1 inh – qHTS for Inhibitors of KCHN2 3.1: Mutant qHTS; U2OS KCNH2 3.1, thallium flux FluxOr; stronger effect = lower value; actives 0.95% (n = 340,000); AID 720553, 2013; activity change, % (tested at about 1.8 µM);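 active means maximum activity change below -70%; inconclusive means maximum activity change from -70% to -50%; inactive means maximum activity change above -50%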;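 further: thallium influx rate constant from kinetic fluorescence after stimulation buffer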
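U2OS cells transduced with KCNH2 3.1 mutant virus (1.77 x 10^8 /mL, 4 h), plated overnight at 37 C, loaded 45 min with FluxOr dye plus Red40 quencher. Thallium flux rate constant from kinetic reads after stimulation buffer, normalised to controls.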
TRHR agonist – qHTS for Small Molecule Agonists and Allosteric Enhancers of Human TRH Receptor: Primary Screen for Agonists; Thyrotropin-releasing hormone receptor (Homo sapiens), P34981; activation, % at 2 µM; actives 0.18% (n = 360,000); TRHR cells, calcium flux fluo-8, FDSS agonist mode; in the data active means activation above about 30%
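Read-out: compound-evoked intracellular calcium rise in TRHR cells, fluo-8 dye, kinetic FDSS fluorescence at 1 s/cycle following a 10-cycle baseline. Cells cultured overnight before dye loading (30 min–1.5 h, RT).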
hERG WT inh – qHTS for Inhibitors of KCHN2 3.1: Wildtype qHTS; AID 720551, 2013; activity change, % at 1.84 µM; Voltage-gated inwardly rectifying potassium channel KCNH2 (Homo sapiens), Q12809; U2OS, BacMam KCNH2, thallium flux FluxOr; stronger effect = lower value; actives 0.37% (n = 340,000);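 active means maximum activity change below -70%; inconclusive means maximum activity change between -70% and -50%; inactive means maximum activity change above -50%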
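U2OS cells transduced with wild-type KCNH2 virus are loaded with FluxOr dye for 45 min, and thallium flux is measured in kinetic reads before and after stimulation buffer. Rate constants are normalized to DMSO controls.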
TRPML1 ag – qHTS for Agonists of the Human Mucolipin Transient Receptor Potential 1 (TRPML1); actives 0.12% (n = 410,000); TRPML1-expressing cells, Ca2+ dye fluorescence, FDSS; Mucolipin-1 (Homo sapiens), Q9GZU1; activation, % (no concentration beside the values); in the data active means activation above about 50%; inconclusive means mostly about 30% to 49%
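Tetracycline-induced TRPML1-DL cells are seeded and incubated overnight before loading with a no-wash Ca2+ dye and quencher. Agonist activity is taken from the 110 s fluorescence read following compound pin-transfer on an FDSS, before EC80 54-4 challenge.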
Each line names hits and unclear results; the compound was inactive in the other large screens; ! = repeats disagree. In the library only some 1.7% were active in any assay of this set; here they are far more common.

CCN(CC)c1ccc(NC(=O)CN2C(=O)c3cccnc3Sc3ccccc32)c(C)c1	none (no result: KCNH2 3.1 inh, hERG WT inh)
CCCc1nc(SCc2cccnc2)c2c(=O)n(C)c(=O)n(C)c2n1	none
CCCCn1cnc2cc(NC(=O)c3cc(OC)c(OC)c(OC)c3)ccc21	none (no result: KCNH2 3.1 inh, hERG WT inh)
COc1nc2c(s1)C(=O)NCCC2	none
O=C(NNC(=S)Nc1ccccc1)c1cccnc1	TRHR enhancer 41
CC1C(=O)N2CCCc3cc(S(=O)(=O)N(C)CCC#N)cc1c32 (centres undefined)	none
Cc1ccc(NC(=O)/C(C#N)=C/c2cc(C)n(-c3ccc(Br)cc3)c2C)cc1C	none (no result: KCNH2 3.1 inh, hERG WT inh)
Cc1ccc(C)c(SCC(=O)NC(=O)Nc2ccc3c(c2)OCCO3)c1	hERG WT inh -79.1
CCOc1cc(C2NC(=O)NC(C)=C2C(=O)OCC2CCCCC2)ccc1O (centres undefined)	none
O=C(CSc1nnc(Cc2ccc3c(c2)OCO3)n1C1CCCCC1)NC1CCCC1	none
CCCOc1ccc(-c2nonc2NC(=O)COc2ccc(C)cc2)cc1OCCC	none (no result: KCNH2 3.1 inh, hERG WT inh)
CC(C)C[C@H]1CN(CCCC[C@@H]2CNC(=O)C(=O)N2CCc2ccccc2)C(=O)C(=O)N1CCC1CCCCC1	none (no result: TRHR enhancer, TRPML1 inh, KCNH2 3.1 inh, TRHR agonist, hERG WT inh)
O=C(CC1C(=O)NCCN1Cc1cccc(C(F)(F)F)c1)NCCc1cnccn1 (centres undefined)	none
CN(Cc1ccccc1)C(=S)NC(=O)c1ccc(-c2ccccc2)cc1	none
CSc1ccc(S(=O)(=O)NCC(=O)OCC(=O)N(C)CC(=O)Nc2ccc(F)cc2)cc1[N+](=O)[O-]	none (no result: TRHR enhancer, TRHR agonist)
Cc1ccc(-n2cc(CNCCN3CCOC3=O)c(-c3cccc(C)c3)n2)cc1	none
Nc1ccc2nc(-c3ccccc3)c(-c3ccccc3)nc2c1	TRHR agonist 32.2
Cc1cc2nn(-c3ccc(F)cc3)nc2cc1N	TRHR enhancer 32
CCOC(=O)C1(Cc2cccc(OC)c2)CCN(Cc2cccn2-c2nccs2)CC1	KCNH2 3.1 inh -101, hERG WT inh -83
Cc1ccc(N2C(=O)CC(n3nc(C)cc3C)C2=O)cc1 (centres undefined)	KCNH2 3.1 inh -210.9
N#C/C(=C\c1ccc(-c2ccccc2C(=O)O)o1)c1nc2ccccc2[nH]1	TRHR agonist 46!
COc1ccc(S(=O)(=O)N(C)C2CCN(C)CC2)cc1	none
COc1cc(CNCCc2c[nH]c3ccccc23)ccc1OCc1ccccc1F	KCNH2 3.1 inh -78.8
COc1ccc(NC(=O)CSc2nnc(C)n2C2CC2)cc1S(=O)(=O)N1CCOCC1	none
C/C(=N\Nc1ccc([N+](=O)[O-])cc1[N+](=O)[O-])c1ccc(-n2nncc2C(C)(C)C)cc1	TRPML1 ag 76
O=[N+]([O-])c1cc(C(F)(F)F)ccc1NC1CCN(Cc2ccccc2)CC1	KCNH2 3.1 inh -86
COc1ccc(OC)c(NC(=O)c2cc(-c3ccc(Cl)s3)nc3ccccc23)c1	none (no result: KCNH2 3.1 inh, hERG WT inh)
O=C(CN1C(=O)COc2ccc(S(=O)(=O)N3CCOCC3)cc21)N1CCN(c2ccccc2F)CC1	TRHR enhancer 33.4 (no result: KCNH2 3.1 inh, hERG WT inh)
O=C1/C(=C/c2cccs2)CCC/C1=C\c1cccs1	none
CCOc1ccc(-c2cc(CCCC(=O)NCCc3cc(OC)c(OC)c(OC)c3)no2)cc1	none (no result: KCNH2 3.1 inh, hERG WT inh)
Cc1nnc(NC(=O)CSc2nnc(Cc3cccn3C)n2-c2ccccc2)s1	TRHR enhancer 39
CN(C)S(=O)(=O)c1cccc(NC(=O)COC(=O)COc2ccc(Br)cc2)c1	none (no result: TRPML1 inh, TRPML1 ag)
CSc1cccc(NC(=O)c2cc(S(=O)(=O)N3CCc4ccccc43)cn2C)c1	none
COCc1c(C(=O)OCC(=O)NCCN2C(=O)CSC2=O)oc2ccccc12	hERG WT inh -120
COc1cccc(CN2CCN(C(c3ccccc3)c3ccccc3)CC2)c1O	KCNH2 3.1 inh -74.1
COc1ccc(-c2nnc3n2N=C(C)CS3)cc1	none
Cc1ccc(C)c(C(=O)COC(=O)c2cc(S(=O)(=O)N3CCOCC3)ccc2F)c1	hERG WT inh -77 (no result: TRHR enhancer, TRHR agonist)
COc1ccc(C(CNC(=O)/C=C/c2c(Cl)nc3ccccn23)N(C)C)cc1 (centres undefined)	KCNH2 3.1 inh -87
NC(=O)c1ccccc1[N+](=O)[O-]	none
Cc1ccc(C(=O)N/C(=C\c2ccc(F)cc2)C(=O)NCCCn2ccnc2)cc1	KCNH2 3.1 inh -114, hERG WT inh -95
COC1=C/C(=C/c2c(N)n3nc(CC(=O)N4CCCCC4)sc3nc2=O)C=CC1=O	none
Cc1cccc(C(=O)NNC(=S)NC(=O)c2cccs2)c1	TRPML1 ag 66
C=CCN1C=CC(=CC=C(C#N)C#N)C=C1	TRHR agonist 46, TRPML1 ag inconclusive
COc1cccc(NC(=O)c2cc3cccc(OC)c3o/c2=N\O)c1	none (no result: TRPML1 inh, KCNH2 3.1 inh, hERG WT inh, TRPML1 ag)
Cc1ccc(S(=O)(=O)N2CCN(C(=O)COC(=O)c3ccc(Cl)nc3)CC2)c(C)c1	hERG WT inh -162
Cc1cc2n(n1)C(c1cn(-c3ccccc3)nc1C)Nc1ccccc1-2 (centres undefined)	KCNH2 3.1 inh -136.3, hERG WT inh -125.4
Cc1cccc(C2NC(=O)c3c(sc4c3CCN(C)C4)N2)c1O (centres undefined)	TRHR enhancer 47 (no result: KCNH2 3.1 inh, hERG WT inh)
COc1cc2c(cc1OC)n(CC(=O)c1ccc(F)cc1)c(=O)n1nc(CCn3nc(C)cc3C)nc21	TRHR enhancer 36.2 (no result: KCNH2 3.1 inh, hERG WT inh)
CCN1C(=O)[C@H]2[C@@H](c3ccc(-c4ccc5c(c4)OCO5)c(OC)c3)N[C@@](Cc3ccccc3)(C(=O)OC)[C@H]2C1=O	KCNH2 3.1 inh -111
Fc1ccc(Nc2nc(NCc3ccco3)c3ccccc3n2)cc1	KCNH2 3.1 inh -91.9
CCC(C)[C@H](NC(=O)Nc1ccc(C)cc1C)C(=O)O (some centres undefined)	none
COc1ccc(CN2CCNC(=O)C2CC(=O)N(C)C2CCCCC2)cc1OC (centres undefined)	none (no result: TRHR enhancer, TRHR agonist)
COc1cc(/C=C/C(O)=C/C(=O)/C=C/c2ccc(O)cc2)ccc1O	TRHR agonist 104
